Measured values as given in PubChem BioAssay AID1159580 (chemical genetic matrix, 2015).
Several values for one entry are separate records, joined by “and”; a condition that tells them apart may be missing. Equal values may be shown once. The whole screen tested about 5,500 compounds, of which about 2,000 (36%) were called active. Roughly 18% stayed inconclusive and do not appear here. Rule as the data show it: active = normalized growth mostly below about 0.91 (no sharp cut-off); inconclusive = no clear call, values can overlap the other calls; inactive = mostly above about 0.92. The list shows a part of the results.

Assay: chemical genetic growth profiling, strain panel (AID 1159580);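 also: tested at 20 µM; growth read once vehicle control cultures reached saturation at 30 °C; 1 = growth at the plate median or of vehicle wells; lower values mean less growth of the strain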
Settings: growth OD

Measured: normalized growth

NCCCS(=O)(=O)O
inactive: S. cerevisiae deletion strains, locus YKL068W, hits give low values 0.995 | S. cerevisiae deletion strains, locus YKL085W, strain MDH1 (second series), hits give low values 0.986 | S. cerevisiae deletion strains, locus YKL085W, strain MDH1, hits give low values 0.986 | S. cerevisiae deletion strains, locus YKL160W, strain elf1, hits give low values 1 | S. cerevisiae deletion strains, locus YKL190W, strain CNB1, hits give low values 0.993 | S. cerevisiae deletion strains, locus YKR001C, strain vps1, hits give low values 0.994 | S. cerevisiae deletion strains, locus YKR026C, strain gcn3, hits give low values 1 | S. cerevisiae deletion strains, locus YKR091W, strain srl3, hits give low values 1.01 | S. cerevisiae deletion strains, locus YLL001W, strain dnm1, hits give low values 1.03 | S. cerevisiae deletion strains, locus YLL026W, hits give low values 1.01 | S. cerevisiae deletion strains, locus YLL041C, strain sdh2, hits give low values 1.01 | S. cerevisiae deletion strains, locus YLR027C, strain aat2, hits give low values 0.996 | S. cerevisiae deletion strains, locus YLR039C, strain RIC1, hits give low values 0.986 | S. cerevisiae deletion strains, locus YLR058C, strain SHM2, hits give low values 0.965 | S. cerevisiae deletion strains, locus YLR102C, strain apc9, hits give low values 0.993 | S. cerevisiae deletion strains, locus YLR113W, strain HOG1, hits give low values 0.954 | S. cerevisiae deletion strains, locus YLR221C, strain rsa3, hits give low values 1.01 | S. cerevisiae deletion strains, locus YLR258W, strain gsy2, hits give low values 1.01 | S. cerevisiae deletion strains, locus YLR262C, strain YPT6 (second series), hits give low values 1.02 | S. cerevisiae deletion strains, locus YLR262C, strain YPT6, hits give low values 1.05 | S. cerevisiae deletion strains, locus YLR268W, strain sec22, hits give low values 1.04 | S. cerevisiae deletion strains, locus YLR320W, strain mms22, hits give low values 1.01 | S. cerevisiae deletion strains, locus YLR330W, strain CHS5, hits give low values 0.983 | S. cerevisiae deletion strains, locus YLR342W, strain FKS1 (second series), hits give low values 0.99 | S. cerevisiae deletion strains, locus YLR342W, strain FKS1, hits give low values 1.02 | S. cerevisiae deletion strains, locus YLR357W, strain rsc2, hits give low values 1.04 | S. cerevisiae deletion strains, locus YLR370C, strain arc18, hits give low values 1.01 | S. cerevisiae deletion strains, locus YLR371W, strain rom2, hits give low values 0.934 | S. cerevisiae deletion strains, locus YLR384C, strain iki3, hits give low values 1.01 | S. cerevisiae deletion strains, locus YLR418C, strain cdc73, hits give low values 1.01 | S. cerevisiae deletion strains, locus YML016C, strain PPZ1, hits give low values 0.984 | S. cerevisiae deletion strains, locus YML032C, strain rad52, hits give low values 0.994 | S. cerevisiae deletion strains, locus YML120C, strain ndi1, hits give low values 1.02 | S. cerevisiae deletion strains, locus YML124C, strain tub3, hits give low values 0.987 | S. cerevisiae deletion strains, locus YMR058W, strain fet3, hits give low values 1.04 | S. cerevisiae deletion strains, locus YMR078C, strain ctf18, hits give low values 0.999 | S. cerevisiae deletion strains, locus YMR125W, strain sto1, hits give low values 1.02 | S. cerevisiae deletion strains, locus YMR129W, hits give low values 1.01 | S. cerevisiae deletion strains, locus YMR205C, strain PFK2, hits give low values 1.02 | S. cerevisiae deletion strains, locus YMR223W, strain ubp8, hits give low values 0.96 | S. cerevisiae deletion strains, locus YMR231W, strain pep5, hits give low values 1.02 | S. cerevisiae deletion strains, locus YMR263W, strain SAP30, hits give low values 0.977 | S. cerevisiae deletion strains, locus YMR307W, strain GAS1, hits give low values 0.971 | S. cerevisiae deletion strains, locus YNL067W, strain RPL9B, hits give low values 1.01 | S. cerevisiae deletion strains, locus YNL071W, strain lat1, hits give low values 1.03 | S. cerevisiae deletion strains, locus YNL128W, strain TEP1, hits give low values 0.974 | S. cerevisiae deletion strains, locus YNL153C, strain GIM3, hits give low values 0.991 and 1.01 | S. cerevisiae deletion strains, locus YNL175C, strain NOP13, hits give low values 1 | S. cerevisiae deletion strains, locus YNL183C, strain NPR1, hits give low values 0.937 | S. cerevisiae deletion strains, locus YNL197C, strain WHI3, hits give low values 1.01 | S. cerevisiae deletion strains, locus YNL209W, strain ssb2, hits give low values 1.01 | S. cerevisiae deletion strains, locus YNL224C, strain SQS1, hits give low values 1.01 | S. cerevisiae deletion strains, locus YNL233W, strain BNI4, hits give low values 0.987 | S. cerevisiae deletion strains, locus YNL248C, strain rpa49, hits give low values 0.959 | S. cerevisiae deletion strains, locus YNL250W, strain rad50, hits give low values 0.976 | S. cerevisiae deletion strains, locus YNL271C, strain bni1, hits give low values 0.999 | S. cerevisiae deletion strains, locus YNL298W, strain CLA4, hits give low values 0.967 | S. cerevisiae deletion strains, locus YNL307C, strain MCK1, hits give low values 0.998 | S. cerevisiae deletion strains, locus YNL322C, strain KRE1 (second series), hits give low values 1.01 | S. cerevisiae deletion strains, locus YNL322C, strain KRE1, hits give low values 0.987 | S. cerevisiae deletion strains, locus YNR049C, strain mso1, hits give low values 1.01 | S. cerevisiae deletion strains, locus YNR052C, strain pop2, hits give low values 0.969 | S. cerevisiae deletion strains, locus YOL006C, strain TOP1, hits give low values 1.02 | S. cerevisiae deletion strains, locus YOL012C, strain htz1 0.962 | S. cerevisiae deletion strains, locus YOL147C, strain pex11, hits give low values 0.989 | S. cerevisiae deletion strains, locus YOR001W, strain rrp6, hits give low values 1.01 | S. cerevisiae deletion strains, locus YOR061W, strain CKA2, hits give low values 0.965 | S. cerevisiae deletion strains, locus YOR069W, strain VPS5, hits give low values 0.984 | S. cerevisiae deletion strains, locus YOR070C, strain gyp1, hits give low values 1.01 | S. cerevisiae deletion strains, locus YOR080W, strain dia2, hits give low values 1.03 | S. cerevisiae deletion strains, locus YOR083W, strain WHI5 (second series), hits give low values 1.02 | S. cerevisiae deletion strains, locus YOR083W, strain WHI5, hits give low values 1 | S. cerevisiae deletion strains, locus YOR106W, strain vam3, hits give low values 1.01 | S. cerevisiae deletion strains, locus YOR136W, strain idh2, hits give low values 0.981 | S. cerevisiae deletion strains, locus YOR144C, strain elg1, hits give low values 0.998 | S. cerevisiae deletion strains, locus YOR184W, strain ser1, hits give low values 0.983 | S. cerevisiae deletion strains, locus YOR231W, strain MKK1, hits give low values 0.976 | S. cerevisiae deletion strains, locus YOR265W, strain rbl2, hits give low values 1.02 | S. cerevisiae deletion strains, locus YOR270C, strain vph1, hits give low values 1.09 | S. cerevisiae deletion strains, locus YOR290C, strain snf2, hits give low values 1.01 | S. cerevisiae deletion strains, locus YOR316C, strain cot1, hits give low values 0.981 | S. cerevisiae deletion strains, locus YPL051W, strain arl3, hits give low values 1.01 | S. cerevisiae deletion strains, locus YPL055C, strain LGE1, hits give low values 0.993 | S. cerevisiae deletion strains, locus YPL078C, strain atp4, hits give low values 1.02 | S. cerevisiae deletion strains, locus YPL106C, strain sse1, hits give low values 1.01 | S. cerevisiae deletion strains, locus YPL240C, strain hsp82, hits give low values 1.03 | S. cerevisiae deletion strains, locus YPL241C, strain CIN2, hits give low values 0.997 | S. cerevisiae deletion strains, locus YPL256C, strain CLN2, hits give low values 0.964 | S. cerevisiae deletion strains, locus YPR119W, strain clb2, hits give low values 0.987 | S. cerevisiae deletion strains, locus YPR141C, strain kar3, hits give low values 0.973 | S. cerevisiae deletion strains, locus YPR163C, strain tif3, hits give low values 0.998 | S. cerevisiae deletion strains, locus YPR167C, strain met16, hits give low values 1 | S. cerevisiae deletion strains, strain wtn01, hits give low values 0.958 | S. cerevisiae strains, strain wild type, hits give low values 0.984
